Compound activity (PubChem)
AmpC detergent: AmpC beta-lactamase inhibition with detergent present. AmpC hydrolysis of nitrocefin, absorbance 480 nm, 0.01% Triton. hit rate 0.041% among 370,000. Potency, µM (highest dose often 114 µM), for inactives: top-dose activity change, negative = inhibition, most hits filed as inhibitors. P00811;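 also: 0% = no-compound wells and -100% = no-enzyme wells; nearly all actives have a fitted effect of over 25% in size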
Target sequence (P00811 whole entry, looked up): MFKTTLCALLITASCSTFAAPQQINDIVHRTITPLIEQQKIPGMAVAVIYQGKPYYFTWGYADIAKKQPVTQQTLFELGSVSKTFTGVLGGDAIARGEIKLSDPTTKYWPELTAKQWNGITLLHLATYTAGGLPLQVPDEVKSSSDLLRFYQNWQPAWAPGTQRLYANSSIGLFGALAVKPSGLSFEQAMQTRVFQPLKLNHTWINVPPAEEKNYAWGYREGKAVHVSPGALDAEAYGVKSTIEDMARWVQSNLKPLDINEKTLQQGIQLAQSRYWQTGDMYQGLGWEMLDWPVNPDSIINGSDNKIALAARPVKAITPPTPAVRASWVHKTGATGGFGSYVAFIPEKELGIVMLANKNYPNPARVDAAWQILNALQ
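AmpC (5.3 nM in the dispensed reagent) in 20 mM phosphate pH 7.0 with 0.01% (detergent screen) or 0.0001% Triton X-100 was preincubated with compounds for 15 min at room temperature. Nitrocefin was then added from an 800 uM solution, and hydrolysis was followed at 480 nm.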
AmpC inh no detg: inhibitors of E. coli AmpC beta-lactamase without detergent. AmpC nitrocefin hydrolysis, absorbance 480 nm, 0.0001% Triton. hit rate 0.52% among 330,000. P00811. Potency, µM (titrated, usually from 57.1 µM), inactives show top-dose activity change, negative = inhibition, usual class: inhibitors;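 also: plate controls were no compound for no effect and no enzyme for full effect; nearly all actives have a fitted effect of over 20% in size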
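AmpC (5.3 nM in the dispensed reagent) in 20 mM phosphate pH 7.0 with 0.01% (detergent screen) or 0.0001% Triton X-100 was preincubated with compounds for 15 min at room temperature. Nitrocefin was then added from an 800 uM solution, and hydrolysis was followed at 480 nm.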
* marks the source's active call; other numbers are inactive results; ? = inconclusive; nt = no result given. Shown is part of a subset that was picked to be rich in hits. Calls follow the shape of the dose curve; as a rule, active = well fitted curve in the direction sought with a large enough effect; inconclusive = small, poorly fitted or top-dose-only effect, or another doubt; inactive = no such curve, though single readings can be large; an effect the other way counts as inactive or inconclusive. Potency is read from the fitted curve at half-maximal effect.

SMILES	AmpC detergent	AmpC inh no detg
CCS(=O)(=O)N1CCc2cc(C(=O)NC(C)c3ccccc3)ccc21 (stereo not given)	19.8%	nt
C/C(=N\NC(N)=S)c1ccc(-n2ccnc2)cc1	-9.3%	-18.7%
CCN(C(=O)Cn1c(SCc2ccccc2F)nc2cccnc21)c1ccccc1	-6.4%	nt
Cc1cccc(NC(=O)CNC(=O)COc2ccc(-c3ccc(C#N)cc3)cc2)c1C	-3.2%	28.2µM*
Cc1ccccc1CNC(=O)CCC(=O)N1CCSc2ccccc21	-0.3%	nt
CCc1nc(Nc2ccc(N3CCN(C(C)=O)CC3)cc2)c2oc3ccccc3c2n1	35.5µM*	183.1%
Cc1ccc(NC(=O)Cn2c(=O)n(CC3CCCO3)c(=O)c3ccccc32)cc1 (stereo not given)	-0.4%	nt
Nc1c2c(nc3sc4c(c13)CCCC4)CCCCC2	-0.9%	3.98µM*
Cc1ccc(S(=O)(=O)NCc2ccc3c(c2)cc(C)n3C)cc1	?	25.1µM*
Cc1sc2nc(COC(=O)c3ccc(Cl)c(N)c3)[nH]c(=O)c2c1C	-3.8%	-38.9%
Oc1ccc(CNc2cccc(F)c2F)c2cccnc12	-9.9%	-19.3%
Cc1cccc(NC(=O)CNC(=O)COc2ccc(C(=O)c3ccc(F)cc3)cc2)c1C	-1.4%	-54.2%
O=C(CSc1nnc(SCc2cccc3ccccc23)s1)Nc1ccc(C(=O)O)cc1	-0.9%	-40.0%
CO[C@@]1(NC(=O)C2SC(=C(C(N)=O)C(=O)O)S2)C(=O)N2C(C(=O)O)=C(CSc3nnnn3C)CS[C@@H]21 (stereo not given in full)	17.8µM*	7.08µM*
CCOC(=O)c1ccc(NC(=O)C(C)Sc2nc(=O)cc(N)n2CCc2ccccc2)cc1 (stereo not given)	-0.3%	nt
COc1ccc(NC(=O)c2cccc(Oc3ccc([N+](=O)[O-])cc3Cl)c2)cc1	?	2.51µM*
O=C1NC(=O)N(Cc2ccco2)C(=O)/C1=C/C=C/c1ccco1	-10.1%	12.6µM*
CC(C)Cc1cc(C(=O)NCCN2CCOCC2)no1	?	0.501µM*
COc1cc(C2CC(=O)N(Cc3ccc(F)cc3)c3ccccc3S2)cc(OC)c1OC (stereo not given)	1.7%	nt
CCN1CCN(Cc2nc3c(c(=O)n(C)c(=O)n3C)n2Cc2cccc3ccccc23)CC1	-0.8%	0.159µM*
Cc1cc(Cl)ccc1OCC(=O)N(Cc1ccco1)Cc1ccccc1F	20.9%	nt
COc1ccccc1-c1cc2nc(C)c(CCC(=O)NCCc3ccc(SC)cc3)c(C)n2n1	-9.3%	nt
Cc1ccc2nc(CN3CCN(S(=O)(=O)c4ccc(F)cc4)CC3)oc2c1	13.2%	nt
Fc1ccc(Nc2nc3nonc3nc2Nc2cccc(C(F)(F)F)c2)cc1	21.3%	nt
CN(C)S(=O)(=O)c1cccc(NC(=S)NC(=O)c2ccco2)c1	0.0%	-6.6%
SMILES	AmpC detergent	AmpC inh no detg
Cc1nnc(SCc2nnc(-c3ccccc3Br)o2)n1-c1ccccc1	?	5.62µM*
O=C(NCCN1CCC(Cc2ccccc2)CC1)C1CCN(S(=O)(=O)N2CCC3(CC2)OCCO3)CC1	3.7%	110.8%
CCc1ccc2nc(N=C(N)N)nc(C)c2c1	4.1%	-33.1%
NC(=O)c1ccsc1NC(=O)c1ccc(N2CCCC2=O)cc1	4.6%	7.94µM*
CCOc1ccccc1CNC(=O)C1CCN(C(=O)N2CC(CC)Oc3ccc(C)cc32)CC1 (stereo not given)	25.4%	nt
CCOC(=O)C1=C(c2ccccc2)N=c2s/c(=C\c3ccco3)c(=O)n2C1c1cccs1 (stereo not given)	-0.3%	12.6µM*
Cc1nn(CCCC(=O)NCc2cccc(Cl)c2)c(=O)c2c1sc1ccccc12	16.4%	nt
CCOc1ccccc1NC(=O)CC1Nc2ccccc2NC1=O (stereo not given)	9.1%	-28.9%
NS(=O)(=O)c1cccc(NC(=O)Nc2ccc(Cl)cc2)c1	-4.5%	14.1µM*
CCN(C1CCCCC1)S(=O)(=O)c1ccc(S(=O)(=O)N2CCN(CCC#N)CC2)cc1	-15.0%	6.31µM*
O=C(CCCCn1c(=O)c2ccccc2n(Cc2ccccc2Cl)c1=O)NCc1ccc2c(c1)OCO2	-1.1%	nt
OCC1OC(Oc2cccc3ccccc23)C(O)C(O)C1O (stereo not given)	-3.4%	-12.4%
CCC(=O)Nc1nnc(-c2ccc(Cl)s2)o1	-0.5%	-27.6%
Cc1ccc(-c2noc(-c3ccc(NCc4ccco4)c([N+](=O)[O-])c3)n2)cc1	26.0%	nt
COCCCN(C(=S)NC(=O)C(C)(C)C)c1c(N)n(Cc2ccccc2)c(=O)[nH]c1=O	9.7%	-14.7%
CCCCN(C)CCCNC(=O)Cn1ncc2c3ccccc3n(Cc3ccccc3F)c2c1=O	4.6%	nt
